Screening results (PubChem)
The sample as a whole holds a higher share of hits than the screen did.
Tg IFNy HTS: T. gondii growth inhibition under IFN-gamma; Toxoplasma gondii growth in IFN-gamma-treated host cells; active compounds read low; activity change, negative = inhibition, % (no concentration beside the values); 69,000 tested, 3.8% active; in the data active means activity change below about -70%, passing the limit was not always enough;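 further: host cells are HeLa cells infected with Toxoplasma gondii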
Numbers without * were called inactive; i = inactive; ! = a repeat was not active.

SMILES	Tg IFNy HTS
Cc1nnc([C@@H]2CC[C@H]3[C@H](CCN3Cc3sccc3C)O2)o1	8
CC(C)(C)Cn1c(N)nc2ccc(-c3[nH]c(C(C)(C)C)nc3-c3ccc(F)cc3)nc21	-83*
Cc1oc(C(C)C)cc1C(=O)NCc1csc(-c2cnccn2)n1	1
COc1ccc(-c2nc3c(s2)CN(S(=O)(=O)c2ccccc2Cl)CC3)cc1	-86*
Cc1nc(C2(O)CCCNCC2)sc1CCOc1ccc(F)c(F)c1 (configuration not stated)	-21
CC(C)NC(=O)N1CCC(c2nnc3ccc(C(=O)CCN4CCOCC4)cn23)C1 (configuration not stated)	-9
Cc1ccnc(NCCNCC(=O)Nc2cnccn2)c1	-11
Cc1cnc(N2CC3(CCN(c4nccs4)C3)C2)nc1	-12
CCOC(=O)CNc1nc(C(C)(C)C)nc2c1cnn2C	-4
CCCCCC(=O)O[C@]1(C(C)=O)CC[C@H]2[C@@H]3CCC4=CC(=O)CC[C@]4(C)[C@H]3CC[C@@]21C	-57
CCc1ccc(NC(=O)CN2C(=O)CCc3cc(S(=O)(=O)N4CCC(C)CC4)ccc32)cc1	-77*
Cc1ccc(N2CCOc3c(O)cc(-c4ccccc4C)cc3C2)nn1	-13
CC(C)CCNC(=O)c1nc(-c2cccc(F)c2)n2c1CCCCC2	-42
COc1ccc2c(c1)NC1(CCN(C(=O)Nc3ccccc3C(F)(F)F)CC1)c1cccn1-2	150
CC(=O)N1CCn2c(COCc3ccccn3)cnc2C1C (configuration not stated)	0
Cc1cc(C)n(Cc2nc(-c3ccc(NC(=O)c4ccc(N(C)C)cc4)cc3)oc2C)n1	66
COc1ccc(-c2cc(C(F)(F)F)nn2-c2nc(-c3ccc(C)cc3)cs2)cc1	28
COc1cccc(NC(=O)Nc2ccc3c(c2)C(=O)N(C)C[C@H](OC)[C@H](C)CN[C@H](C)CO3)c1	73
COc1cc(OC)cc(-c2nc(N)c3c(C)c(-c4ccc(OC)c(OC)c4)sc3n2)c1	-65
CC(C)(O)c1cn(C2CCN(C(=O)c3ccc(N4CCCCC4)cc3)CC2)nn1	27
COc1ccc(CNC2=NCCNC23CCN(S(=O)(=O)c2ccc(C)c(C)c2)CC3)cc1	1
Cc1ccc(S(=O)(=O)Nc2cc(=O)[nH]c(SCc3ccccc3Cl)n2)cc1	-2
Cc1ccc(C(C)NC(=O)Cn2ncc3c(N4CCC(C)CC4)ncnc32)cc1 (configuration not stated)	-42
CN(C)CCO[C@@H]1C[C@@H]2CN(C(=O)c3cccn3C)CCN2C1	4
CCCCOc1cc(C(=O)OCCN(CC)CC)ccc1N	-4
SMILES	Tg IFNy HTS
Cc1ccc(CNC(=O)CN2C(=O)CCc3cc(S(=O)(=O)N4CCC(C)CC4)ccc32)o1	16
Cc1cc(-n2cnnc2CCc2ccccc2)n(C)n1	11
O=C(N[C@H]1CCCNC1)c1cn(C/C=C/c2ccccc2)nn1	-6
Cc1nc(-c2ccc(F)cc2)sc1CCNC(=O)c1ccc(Br)cc1	-81*
COc1ccc(NC(=O)c2nnn(Cc3nc(-c4ccc(Cl)cc4)oc3C)c2C)cc1	-19
CCC(C)N(Cc1cccnc1)C(=O)CCSC (configuration not stated)	-47
Cn1cc(CN2CCOC3(COCCN(S(C)(=O)=O)C3)C2)cn1 (configuration not stated)	3
CCN(CC)S(=O)(=O)c1ccc2c(c1)cc(C(=O)N1CCN(c3ncccn3)CC1)n2C	-3
COCCCNC(=O)c1nc(-c2ccc(Cl)cc2)n2c1CCCCC2	-50
CCOC(=O)CCCCC(=O)c1c(C)n(C(=O)c2ccco2)c(=O)n1C(=O)c1ccco1	0
COC(=O)c1c(NCCO)c2cccc(Cl)c2[nH]c1=O	3
Cc1oc(C2CCN(S(=O)(=O)c3ccc(F)cc3)CC2)nc1C(=O)N1CCCC1	-29
CCOC(=O)c1c(N)/c(=C\c2ccco2)c2n1C(=O)C(c1ccco1)SC=2C(=O)OC (configuration not stated)	13
O=C(NCc1ccc(Cl)cc1)c1c(O)c2cccnc2n(-c2ccc(F)cc2)c1=O	-105*
CSc1ccc(Cl)c(C(=O)Nc2ccc(-c3nc(Cn4cccn4)c(C)o3)cc2)c1	-93*
CN(C)C(=O)N1CCC(n2cccn2)c2cc(NC(=O)c3ccco3)ccc21 (configuration not stated)	-4
O=C(c1ccccc1N1CCOCC1)N1CCc2c([nH]c3ccccc23)C1c1ccccn1 (configuration not stated)	0
CC(=O)c1ccc2c(c1)[C@@H]1C=CC[C@@H]1[C@H](c1cc3c(cc1Br)OCO3)N2	-75*
Cc1cccc(C2c3[nH]c4ccccc4c3CCN2C(=O)c2ccccc2)c1 (configuration not stated)	135
COc1ccc(-c2nc(CCNC(=O)c3ccc(OC)cc3OC)cs2)cc1	42
COc1ccc2[nH]cc(CCNC(=O)c3ccc(N4CCCC4)c(S(=O)(=O)N4CCCC4)c3)c2c1	7
CN(C)CCN(Cc1ccccc1)C(=O)CCC(=O)Nc1ncc(-c2ccccc2)n1C	-49
CCc1cc(=O)[nH]c(NC2CCN(C(=O)N3c4ccccc4Sc4ccccc43)CC2)n1	-117*
CCc1cccc(NS(=O)(=O)c2cc3c4c(c2)CCN4C(=O)CC3)c1	-81*
O=C(NCc1ccco1)C1CCN(c2nc3ccccc3s2)CC1	30
SMILES	Tg IFNy HTS
O=C(Nc1ccc(N2CCOCC2)c(F)c1)c1ccnc(N2CCOCC2)c1	12
O=C(CCc1ccccc1)NCCc1csc(-c2ccc(Cl)cc2)n1	45
CC(C)N(Cc1nccn1C)C(=O)c1ccc(-c2nnn(C)n2)cc1	0
CN(C)CC(=O)N1CCCn2cnc(CNc3ncccn3)c2C1	14
COc1cccc(C(=O)Nc2ccc(-c3nc(Cn4cc(C)cn4)c(C)o3)cc2)c1	-93*
C=CCOC1C2CCCC1CN(c1nncs1)C2 (configuration not stated)	-35
Oc1c(Cl)c2nc3ccccc3nc2c2ccccc12	-105*
O=C(NCc1cccnc1)[C@H]1C[C@@H]2CN(c3ncc(F)cn3)C[C@H]1O2	3
O=C(O)c1ccc2c(c1)n(CC1CCCO1)c(=O)n2CC1CC1 (configuration not stated)	-8
COCCN1CCC(c2nc3ccc(-c4ccnn4C)cn3n2)CC1	-4
COc1ccccc1Nc1nc(-c2nnc(-c3cccc(C)c3)o2)nc2ccccc12	-86*
COCCN1C(=O)CCc2cc(NC(=O)c3ccc(Cl)s3)ccc21	-78*
O=S(=O)(Nc1cc(Sc2ncn[nH]2)c(O)c2ccccc12)c1cccs1	-98*
Cc1ccc2c(c1)c(Cn1cc(-c3sccc3C)nn1)nn2C	-86*
Cc1cccc(N2C(=O)CC(Sc3nnc(C)s3)C2=O)c1 (configuration not stated)	-5
COc1ccc(CCNS(=O)(=O)c2cc3c4c(c2)CCC(=O)N4CCC3)cc1OC	65
COc1ccc(-c2nc(C)c(CCNC(=O)C(=O)Nc3ccc(F)cc3F)s2)cc1	116
CCOCCC(=O)Nc1cc(C(N)=O)ccc1N1CCCC(C)C1 (configuration not stated)	47
O=S(=O)(c1ccc(F)cc1F)n1nccc1-c1ccc(-c2ccc(F)cc2F)o1	-111*
CC(C)c1cc(C(=O)Nc2ccc(Cn3cncn3)cc2)cs1	107
